Assay outcomes (PubChem BioAssay)
a7 integrin act: activates integrin-mediated alleviation for muscular dystrophy. 0.064% of 350,000 active. alpha7betagal myoblasts, beta-gal FDG fluorescence, 48 h. Potency, µM (top dose mostly 38.3 µM), without a hit: at the highest dose activation, actives largely listed as activators;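 also: potency is read from the fitted curve at half-maximal effect; 100% = response of the positive control SU9516; nearly all actives have a fitted effect of over 60% in size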
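Alpha7betagal+/- myoblasts (passage 13) were plated 16-24 hr, then exposed to compounds (1:260 dilution of DMSO stock) for 48 hours at 37C. After MPER lysis, β-galactosidase reporter activity was read as FDG fluorescence (ex 480/em 540) after 30 minutes.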
MBNL1 CUG block: blocks human MBNL1 binding to CUG repeat RNA. Q9NR56. AID 2675. Potency, µM (doses to about 57.5 µM), inactives show at the highest dose activity change, negative = inhibition, most hits filed as inhibitors. TR-FRET MBNL1-His/biotin-(CUG)12 binding, 665/545 ratio. 0.036% of 280,000 active; active = well fitted inhibition curve with a large enough effect in the signal ratio, with a control signal flat, not every such curve was filed as active; inconclusive = small, poorly fitted or top-dose-only effect, or effect the other way, or a change in a side signal; inactive = no such curve, though single readings can be large or run the other way; the % refers to the signal ratio; also: potency is read from the fitted curve at half-maximal effect; % is scaled to controls: 0 for no effect and ±100 for the full control effect
Target sequence (Q9NR56 whole entry, looked up): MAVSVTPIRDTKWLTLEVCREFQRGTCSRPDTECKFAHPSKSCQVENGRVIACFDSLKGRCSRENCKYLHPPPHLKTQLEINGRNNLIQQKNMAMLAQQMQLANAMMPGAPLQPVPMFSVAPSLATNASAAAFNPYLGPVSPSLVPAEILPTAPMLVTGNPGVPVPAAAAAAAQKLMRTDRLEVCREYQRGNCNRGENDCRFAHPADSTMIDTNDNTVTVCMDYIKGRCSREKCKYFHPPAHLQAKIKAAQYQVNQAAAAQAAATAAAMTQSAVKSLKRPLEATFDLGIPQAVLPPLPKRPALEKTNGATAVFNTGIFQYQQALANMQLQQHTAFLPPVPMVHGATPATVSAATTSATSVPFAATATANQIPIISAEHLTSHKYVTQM
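MBNL1-His + Biotin-(CUG)12, cpd titration 92 nM–58 uM; Tb anti-His Ab 0.055 ng/ul, SA-XL665 5 nM (final); 60 min RT; ratiometric 665/545 nm, Ex 340 nm; normalized to buffer and full-complex controls.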
PTHR1 agonist: agonists of human PTHR1 parathyroid hormone receptor | Q03431 | HEK293 GP2 PTHR1 cells, GloSensor cAMP luminescence, 1 h | Potency, µM (top dose mostly 115 µM), without a hit: top-dose activation, most hits filed as activators | 0.075% of 410,000 active | AID 743266; also: potency is read from the fitted curve at half-maximal effect; nearly all actives have a fitted effect of over 55% in size
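HEK-293-derived GP2 cells expressing PTHR1 and a GloSensor cAMP reporter, 3,000/well, plated overnight, given luciferin plus IBMX (each 0.5 mM as added) for 1 h at 37 °C, then compound for 1 h at 37 °C. Luminescence was read after 15 min at room temperature.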
DRD3 antagonist: D3 dopamine receptor (human) antagonism; D3R cells, DiscoveRx beta-arrestin luminescence, antagonist mode; active compounds read low; max response, negative = inhibition, %; 2.5% of 360,000 active; AID 652054; in the data active = max response below about -50%; inconclusive = no clear call, values can overlap the other calls; also: % is scaled to controls: 0 for no effect and ±100 for the full control effect
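Cells plated overnight at 1500 cells/well, then exposed to library compounds with dopamine controls for 90 minutes at 37 degrees C. DiscoveRx reagent added for 30–60 minutes at room temperature; luminescence read, quantitative HTS format.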
DRD3 agonist: agonists of human D3 dopamine receptor; AID 652048; max activation, %; 0.58% of 410,000 active; D3R DiscoveRx beta-arrestin cells, luminescence, 90 min; in the data active = max activation above about 30%; also: 0% is about no effect
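Cells at 1500/well, incubated overnight, then treated with pinned compounds (dopamine as control) for 90 min at 37 degrees C. DiscoveRx reagent added for 30 - 60 minutes at room temperature; luminescence read.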
CBFb RUNX1 block: blocks binding between human CBF-beta and RUNX1. Q01196+Q13951. AlphaScreen CBFb-His/RUNX1-biotin binding, biochemical. Potency, µM (top dose mostly 59.8 µM), for the others: top-dose activity, negative = inhibition, most hits filed as inhibitors. 230,000 tested, under 10 active. AID 1477; also: % of control where 0% means no effect
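Compounds were screened at multiple concentrations against a preformed CBF-beta(His)/RUNX1(biotin) complex (30 nM of each) for 15 min at room temperature, followed by 90 min with nickel and streptavidin beads and AlphaScreen reading.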
Starred values were filed as active, the others as inactive; i = inactive; ? = inconclusive; / = not tested or not shown; [ ] = remark or other dose. Sampled rows, rich in hits. Any-hit rate of the full collection: about 2.8%. Unless noted, calls follow the shape of the dose curve; as a rule, active = well fitted curve in the direction sought with a large enough effect; inconclusive = small, poorly fitted or top-dose-only effect, or another doubt; inactive = no such curve, though single readings can be large; an effect the other way counts as inactive or inconclusive.

SMILES	a7 integrin act	MBNL1 CUG block	PTHR1 agonist	DRD3 antagonist	DRD3 agonist	CBFb RUNX1 block
O=S(=O)(Nc1ccc(-n2cccc2)cc1)c1ccc(Cl)c(Cl)c1	-3%	0%	-32%	2	0	-14%
COc1ccc(CNC(C)C(=O)Nc2ccc3ccccc3c2)cc1OC (stereo not drawn)	11%	8%	-11%	-10	-1	8%
COc1cc(N=Nc2ccc(Br)cc2)cc(C=O)c1O	16%	/	-49%	-75*	-3	/
O=C(C(=Cc1ccccc1)CN1CCCCC1)c1ccccc1	-3%	/	-48%	-91*	-23	/
Cc1ccc(C(C)C)c(OCC(O)CN2CCN(c3ccccc3F)CC2)c1 (stereo not drawn)	/	/	-86%	/	26	/
O=C(CN1CCN(c2ccccc2)CC1)Nc1nccs1	4%	-8%	i	-13	2	-1%
CCCSc1nn2c(=O)c3ccccc3nc2s1	15%	1%	-17%[57.5 µM]	-51*	-3	1%
NC(=O)c1ccc(SCC(=O)NC2CCCCC2)c([N+](=O)[O-])c1	?	?	-34%	-52*	-13	6%
COc1ccc(C)cc1Nc1n[n+](-c2ccccc2)c(-c2c(Cl)cccc2Cl)s1	-37%	13%	-43%	-87*	-52	/
Clc1ccc2ccc3cccnc3c2n1	9%	-16%	i	11	-2	/
CS(=O)(=O)c1ccc(Cl)c(NC(=O)CSc2nncn2-c2ccccc2)c1	13µM*	-5%	i	5	-13	/
Cc1ncoc1C(=O)NC1CCCc2c1cnn2-c1ccc(C(C)(C)C)cc1 (stereo not drawn)	-45%	-2%	-55%	34	30*	/
CCCCCCCCCCCC(=O)NC(C(=O)OCC)C(O)c1cccc([N+](=O)[O-])c1 (stereo not drawn)	-60%	-2%	i	4	32*	0%
CCOc1cc(C)c(S(=O)(=O)Nc2ccc3cn[nH]c3c2)cc1C	-47%	-22%	-20%[57.5 µM]	20	20	0%
O=C(NC1CCCCC1)c1sc(=S)n2c1[nH]c(=O)c1ccccc12	-18%	-3%	-19%[57.5 µM]	?	7	-4%
Oc1ccc(Br)cc1/C=N/N1CCCCC1	-15%	/	-16%	-12	-11	6%
O=C1NN(c2ccc(F)cc2)C(=O)/C1=C/c1cccs1	-450%	4%	-3%	-63*	-6	3%
COc1cc(CNCc2ccccc2)c(Br)cc1OC1CCCC1	-49%	-4%	i	-62*	-18	8%
Cc1cc(O)c(Sc2ncn[nH]2)cc1NS(=O)(=O)c1ccc(Cl)cc1	33%	/	-14%	-6	-14	/
COc1ccc(C(=O)/C=C/c2ccc(O)cc2)c2c1CC(O)C(C)(C)O2 (stereo not drawn)	20%	/	-29%	-16	-25	/
CCOC(=O)C(NC(C)=O)C(O)c1ccc([N+](=O)[O-])cc1 (stereo not drawn)	23%	?	i	-5	0	5%
COc1ccc(-c2nnc(SCC(=O)Nc3cccc(Cl)c3C)nc2-c2ccc(OC)cc2)cc1	/	/	i	/	3	/
Cc1cc(SC#N)cc(C)c1NC(=O)CCl	-44%	-3%	-21%	-10	-5	7%
CNC(=O)COC(=O)c1[nH]c(C)c(C(C)=O)c1C	18%	-4%	i	-79*	-3	16%
COc1ccc(C=C(C#N)C(=O)c2ccccc2)cc1	/	/	i	-6	-5	/
COc1ccccc1C(NC(C)=O)c1cc(Cl)c2cccnc2c1O (stereo not drawn)	-30%	1%	i	-54*	3	/
